The structures appear in SMILES notation. Inconclusive results are not listed. Active and inactive are the calls of the source. Unless noted, calls come from the whole dose curve; as a rule, active = well fitted curve in the direction sought with a large enough effect in the repeat runs; inconclusive = weak or mixed curves; inactive = no such curve, though single readings can be large; an effect the other way counts as inactive or inconclusive.

Assay [1] can be described thus: qHTS assay to identify small molecule agonists of the peroxisome proliferator-activated receptor delta (PPARd) signaling pathway - cell viability counter screen (AID 743211). Note: nearly all actives have a fitted effect of over 55% in size. Note: potency is the fitted concentration of half-maximal effect. In a few lines: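 Tox21 library compounds, delivered in DMSO, were incubated 17 h with PPARd-bla HEK293H cells; cytotoxicity was taken from CellTiter-Glo luminescence read 30 min after reagent addition.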
For orientation: qHTS replaces the single test concentration by a dilution series.

A short description of assay [2]: qHTS assay to identify small molecule antagonists of the peroxisome proliferator-activated receptor delta (PPARd) signaling pathway - cell viability counter screen (AID 743213). Note: nearly all actives have a fitted effect of over 50% in size. Note: potency is the fitted concentration of half-maximal effect. In a few lines: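 Cytotoxicity counter screen: CellTiter-Glo luminescence read 30 min after addition, in the same wells as the reporter assay. There, PPARd UAS-bla HEK293H cells (3000/well) were treated 17 h at 37 C with compound and 300 nM L165041.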

Assay [3] has as its target Vitamin D3 receptor (Homo sapiens) (UniProt P11473). The experiment in a line: qHTS assay to identify small molecule agonists of the vitamin D receptor (VDR) signaling pathway (AID 743222; calls by dose curve; note: potency is the fitted concentration of half-maximal effect). In a few lines:
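Agonist mode, beta-lactamase reporter: fluorescence from LiveBLAzer B/G FRET substrate (2 h, room temperature) read after 16 h compound treatment at 37 C of VDR-bla cells, which were pre-incubated 4 h after seeding.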

Assay [4] is described as follows: qHTS assay to identify small molecule agonists of the farnesoid-X-receptor (FXR) signaling pathway - cell viability counter screen (AID 743218). Note: nearly all actives have a fitted effect of over 45% in size. Note: potency is the fitted concentration of half-maximal effect. In a few lines: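 Viability counter screen in the same wells: CellTiter-Glo luminescence, 30 min room-temperature incubation, measured after the beta-lactamase read. Cells were GeneBLAzer FXR-UAS-bla HEK 293T, compound-treated 16 h at 37C.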

Assay [5] in a line: qHTS assay to identify small molecule antagonists of the farnesoid-X-receptor (FXR) signaling pathway - cell viability counter screen (AID 743221; active = well fitted cell-killing curve with a large enough effect in the repeat runs, not every such curve was filed as active; note: nearly all actives have a fitted effect of over 50% in size; note: potency is the fitted concentration of half-maximal effect). In a few lines: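 Cytotoxicity is taken from ATP luminescence (CellTiter-Glo, 30 min, room temperature) in FXR-bla HEK 293T cells previously incubated 16 h at 37 C with compound and chenodeoxycholic acid at 50 uM final.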
In assay [6] the target is Vitamin D3 receptor (Homo sapiens) (UniProt P11473). The experiment in a line: qHTS assay to identify small molecule antagonists of the vitamin D receptor (VDR) signaling pathway (AID 743223; active = well fitted inhibition curve with a large enough effect in the signal ratio in the repeat runs, not every such curve was filed as active; the % refers to the signal ratio; note: potency is the fitted concentration of half-maximal effect). In a few lines:
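Quantitative HTS in VDR-bla reporter cells stimulated with 1alpha,25-dihydroxyvitamin D3, 3 nM final. Compound exposure 16 h, 37C, 5% CO2. Read-out: beta-lactamase FRET substrate fluorescence, 2 h RT.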

The target in assay [7] is Bile acid receptor (Homo sapiens) (UniProt Q96RI1). The experiment in a line: qHTS assay to identify small molecule agonists of the farnesoid-X-receptor (FXR) signaling pathway (AID 743220; active = well fitted activation curve with a large enough effect in the signal ratio in the repeat runs, not every such curve was filed as active; the % refers to the signal ratio; note: potency is the fitted concentration of half-maximal effect). In a few lines: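 FXR-UAS-bla HEK 293T cells carrying a UAS-driven beta-lactamase reporter were plated for 5 h at 37C/5% CO2, then exposed to DMSO-dissolved Tox21 10K compounds for 16 h at 37C. A LiveBLAzer B/G FRET substrate was loaded for 2 h at room temperature before fluorescence reading.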

The target of assay [8] is Peroxisome proliferator-activated receptor delta (Homo sapiens) (UniProt Q03181). Kind of assay: qHTS assay to identify small molecule antagonists of the peroxisome proliferator-activated receptor delta (PPARd) signaling pathway (AID 743215; active = well fitted inhibition curve with a large enough effect in the signal ratio in the repeat runs, not every such curve was filed as active; the % refers to the signal ratio;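 note: cells stimulated with agonist L165041 at 300 nM final during compound exposure; series mostly up to about 62 µM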). In a few lines:
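Agonist L165041 (300 nM final) added with compound to PPARd-bla HEK293H UAS-bla reporter cells; 17 h incubation at 37 C. Read-out: LiveBLAzer FRET substrate, 2 h at room temperature, fluorescence intensity.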

Assay [9] shares this target. Kind of assay: qHTS assay to identify small molecule agonists of the peroxisome proliferator-activated receptor delta (PPARd) signaling pathway (AID 743212; calls by dose curve). The method, boiled down: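 Read-out: beta-lactamase FRET fluorescence after 2 h room-temperature incubation with LiveBLAzer B/G substrate. Cells were HEK293H carrying a UAS-bla reporter for PPARd, treated at 37 C with DMSO-dissolved compounds.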

Assay [10] concerns the target Bile acid receptor (Homo sapiens) (UniProt Q96RI1). Kind of assay: qHTS assay to identify small molecule antagonists of the farnesoid-X-receptor (FXR) signaling pathway (AID 743217; active = well fitted inhibition curve with a large enough effect in the signal ratio in the repeat runs, not every such curve was filed as active; the % refers to the signal ratio). In a few lines: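 Antagonist mode: chenodeoxycholic acid at 50 uM final stimulates a UAS-driven beta-lactamase reporter in HEK 293T FXR-bla cells during 16 h, 37C compound exposure. Read-out is FRET substrate fluorescence after 2 h at room temperature.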

Sequence of Vitamin D3 receptor (Homo sapiens) (P11473 whole entry, looked up): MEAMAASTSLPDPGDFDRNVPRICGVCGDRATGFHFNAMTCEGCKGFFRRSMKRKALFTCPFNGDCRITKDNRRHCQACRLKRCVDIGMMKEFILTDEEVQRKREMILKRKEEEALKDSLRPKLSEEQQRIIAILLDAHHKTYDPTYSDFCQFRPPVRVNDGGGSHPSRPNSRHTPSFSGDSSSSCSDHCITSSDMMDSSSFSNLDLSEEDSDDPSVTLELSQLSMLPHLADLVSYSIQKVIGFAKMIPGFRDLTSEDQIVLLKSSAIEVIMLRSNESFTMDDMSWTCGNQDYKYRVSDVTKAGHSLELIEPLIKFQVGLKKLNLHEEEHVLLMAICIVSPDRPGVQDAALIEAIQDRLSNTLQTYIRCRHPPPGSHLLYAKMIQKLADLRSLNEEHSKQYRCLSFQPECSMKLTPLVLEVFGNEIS
Sequence of Bile acid receptor (Homo sapiens) (Q96RI1 whole entry, looked up): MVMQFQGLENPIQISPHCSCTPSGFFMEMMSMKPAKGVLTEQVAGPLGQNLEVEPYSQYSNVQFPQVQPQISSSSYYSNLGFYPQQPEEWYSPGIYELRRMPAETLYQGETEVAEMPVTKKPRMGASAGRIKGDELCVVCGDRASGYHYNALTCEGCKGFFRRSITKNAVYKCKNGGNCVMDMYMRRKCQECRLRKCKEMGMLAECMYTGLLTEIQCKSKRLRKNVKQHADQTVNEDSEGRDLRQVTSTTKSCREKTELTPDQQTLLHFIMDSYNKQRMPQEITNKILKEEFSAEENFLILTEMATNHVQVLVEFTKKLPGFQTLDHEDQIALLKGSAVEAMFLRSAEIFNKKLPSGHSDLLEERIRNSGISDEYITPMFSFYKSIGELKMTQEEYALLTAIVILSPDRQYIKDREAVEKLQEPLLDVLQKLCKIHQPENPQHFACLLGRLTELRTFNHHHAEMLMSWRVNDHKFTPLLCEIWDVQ
Sequence of Peroxisome proliferator-activated receptor delta (Homo sapiens) (Q03181 whole entry, looked up): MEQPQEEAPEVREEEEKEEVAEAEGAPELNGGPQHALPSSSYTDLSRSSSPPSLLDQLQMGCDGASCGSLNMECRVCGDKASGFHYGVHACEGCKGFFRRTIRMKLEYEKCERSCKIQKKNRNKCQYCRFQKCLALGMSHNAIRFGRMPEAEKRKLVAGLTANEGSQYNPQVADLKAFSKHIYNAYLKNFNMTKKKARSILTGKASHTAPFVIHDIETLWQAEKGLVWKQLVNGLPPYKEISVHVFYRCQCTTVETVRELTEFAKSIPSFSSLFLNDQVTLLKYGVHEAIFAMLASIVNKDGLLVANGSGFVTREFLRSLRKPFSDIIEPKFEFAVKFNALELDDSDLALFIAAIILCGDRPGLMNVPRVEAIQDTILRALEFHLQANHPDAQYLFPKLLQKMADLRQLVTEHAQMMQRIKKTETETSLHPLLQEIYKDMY

As for `CCOC(=O)c1ccccc1C(=C1C=C(Br)C(=O)C(Br)=C1)c1cc(Br)c(O)c(Br)c1`, the Potency result in assay [1], in assay [2] and in assay [3] was “inactive” throughout.

`c1cc(N(CC2CO2)CC2CO2)ccc1Cc1ccc(N(CC2CO2)CC2CO2)cc1` (stereo not drawn): the Potency entry in assay [1], in assay [2], in assay [4] and in assay [5] was “inactive” in each case.

For `C[C@H]1c2cccc(O)c2C(O)=C2C(=O)[C@]3(O)C(O)=C(C(N)=O)C(=O)[C@@H](N(C)C)[C@@H]3[C@@H](O)[C@@H]21`, the Potency result in [1], in assay [2], in assay [4] and in assay [5] was “inactive” throughout.

Regarding `O=c1cc(-c2ccccc2)oc2cc(O)cc(O)c12`, the Potency entry in assay [1], in assay [2] and in assay [5] was “inactive” each time.

Regarding `N#[N+]c1ccc2c(S(=O)(=O)[O-])cccc2c1O`, the Potency entry in assay [1], in [2], in assay [4], in [5], in assay [3] and in assay [6] was “inactive” in each case.

For the compound `COC(=O)c1nc(Cl)c(Cl)nc1N`, the Potency in assay [1] was 29.8 µM (active); in [2], 29.8 µM (active); in [7], 29.8 µM (active); in [3], 11.9 µM (active).

On to `OC1(c2ccccc2)CCNCC1`, for which the Potency entry in assay [1], in [2], in assay [4], in assay [5] and in assay [6] was “inactive” in each case.

For the compound `CC(C)C=O`, the Potency result in assay [1], in [2], in [4], in assay [3] and in assay [6] was “inactive” in each case.

For the compound `Clc1ccc(Nc2nnc(Cc3ccncc3)c3ccccc23)cc1`, the Potency result in assay [1], in assay [2], in assay [7] and in [6] was “inactive” throughout.

`CC1(C)[C@@H](OC(=O)CCC(=O)O)CC[C@]2(C)[C@H]3C(=O)C=C4[C@@H]5C[C@@](C)(C(=O)O)CC[C@]5(C)CC[C@@]4(C)[C@]3(C)CC[C@@H]12`: the Potency entry in assay [1], in assay [2], in assay [4] and in assay [5] was “inactive” in each case.

As for `CC(=O)OCCN(CCOC(C)=O)c1ccc(N=Nc2ccc([N+](=O)[O-])cc2C#N)cc1`, the Potency entry in assay [1], in assay [2], in [4], in assay [5] and in assay [3] was “inactive” throughout.

Turning to `C[C@@H]1CC(=O)NN=C1c1ccc(NN=C(C#N)C#N)cc1`, the Potency result in assay [1], in [2], in assay [4] and in [5] was “inactive” throughout.

Consider `CC(C)(C)CC(=O)OCC(=O)[C@@]1(O)CC[C@H]2[C@@H]3CCC4=CC(=O)C=C[C@]4(C)[C@H]3[C@@H](O)C[C@@]21C`, for which the Potency result in assay [1], in assay [2], in assay [4], in assay [5] and in assay [3] was “inactive” each time.

With `CN1CCCC(n2nc(Cc3ccc(Cl)cc3)c3ccccc3c2=O)CC1` (stereo not drawn), the Potency entry in assay [1] and in assay [8] was “inactive” each time. Further, the Potency in [4] was 21.1 µM (active).

Regarding `Cc1cc(=O)c2c(O)c3c(O)cc(=O)c4c3c3c(cc(O)c1c23)C(C)(C)C=4O`, the Potency in [1] is 0.291 µM (active); in assay [4] it was 1.84 µM (active).

As to `COc1cc(Nc2c(C#N)cnc3cc(OCCCN4CCN(C)CC4)c(OC)cc23)c(Cl)cc1Cl`, the Potency in assay [1] was 26.6 µM (active); in assay [4], 13.3 µM (active).

With `CN1C[C@H](C(=O)N[C@]2(C)O[C@@]3(O)[C@@H]4CCCN4C(=O)[C@H](Cc4ccccc4)N3C2=O)C[C@@H]2c3cccc4[nH]cc(c34)C[C@H]21`, the Potency in [1] was 23.7 µM (active); in assay [4], 26.6 µM (active).

For the compound `CCCCCCCCCCC(=O)O`, the Potency result in assay [1], in assay [8], in assay [4] and in [5] was “inactive” each time.

For `CN1C(=O)N(c2ccccc2Br)Cc2cnc(Nc3ccc4c(c3)OCC(CO)O4)nc21` (stereo not drawn), the Potency in assay [1] is 1.1 µM (active); in assay [2], 11 µM (active); in assay [6], 13.8 µM (active). Also, the Potency entry in [4] and in assay [3] was “inactive” in each case.

Turning to `Cc1[nH]cnc1CN1CCc2c(c3ccccc3n2C)C1=O`, the Potency entry in [1], in [2], in assay [4], in assay [5], in [3] and in assay [6] was “inactive” each time.

Turning to `O=C(O)CCC(=O)C(=O)O`, the Potency result in assay [1], in [2], in [4] and in assay [6] was “inactive” throughout.

On to `Brc1cc2ccccc2c2ccccc12`, for which the Potency result in assay [1], in assay [2], in assay [4] and in assay [5] was “inactive” in each case.

With `CC1=C(CC=O)C(C)(C)CCC1`, the Potency entry in assay [1], in [2], in assay [4], in assay [5] and in assay [3] was “inactive” in each case.

For the compound `CC1=Nc2ccc3ccccc3c2C1(C)C`, the Potency entry in assay [1] and in assay [4] was “inactive” each time.

On to `CC(C)c1nc(CN(C)C(=O)N[C@H](C(=O)N[C@@H](Cc2ccccc2)C[C@H](O)[C@H](Cc2ccccc2)NC(=O)OCc2cncs2)C(C)C)cs1`, for which, in assay [1], the Potency is 29.8 µM (active). Also, the Potency result in [8] and in assay [7] was “inactive” throughout.

For the compound `Brc1cc(Br)c(Oc2cc(Br)c(Br)cc2Br)cc1Br`, in assay [2], the Potency is 23.9 µM (active). Besides, the Potency entry in [4] and in [5] was “inactive” in each case.

As to `O=C(O)c1cccc(-c2noc(-c3ccccc3F)n2)c1`, the Potency result in assay [2] was “inactive”. In assay [5], the Potency was 11.9 µM (active).

Regarding `N#CCCN(CCO)CCO`, the Potency entry in [9], in assay [2], in assay [8], in [10], in assay [4] and in [7] was “inactive” throughout. The Potency entry in assay [5], in assay [3] and in [6] was “inactive” throughout.

As for `O=[N+]([O-])c1ccc(O/N=C/c2cc(Br)c(O)c(Br)c2)c([N+](=O)[O-])c1`, the Potency result in assay [10], in assay [4], in assay [7] and in assay [6] was “inactive” in each case.

In the case of `CCCCCCCCC(CCCCCC)C(=O)O` (stereo not drawn), the Potency entry in [2], in assay [7], in [3] and in [6] was “inactive” each time.

`CCC(=O)OC`: the Potency entry in assay [1], in assay [4], in assay [5], in [3] and in assay [6] was “inactive” each time.

As to `OC[C@H]1O[C@@H](n2cnc3c(=S)nc[nH]c32)[C@H](O)[C@@H]1O`, the Potency result in assay [9], in assay [7], in [3] and in assay [6] was “inactive” throughout. In addition, the Potency in assay [5] is 16.8 µM (active).

For `C/C=C(/C(=C/C)c1ccc(O)cc1)c1ccc(O)cc1`, the Potency result in assay [9], in assay [7] and in assay [3] was “inactive” in each case.

In the case of `CC(CC1c2ccccc2CCc2ccccc21)CN(C)C` (stereo not drawn), the Potency result in assay [8], in assay [10], in [4], in assay [7] and in assay [5] was “inactive” throughout.

These data come from PubChem BioAssay (Tox21).
